Measurements published in PubChem BioAssay (NCATS).
Records with an inconclusive call do not appear. Calls of active or inactive are those of the source. Calls follow the shape of the dose curve; as a rule, active = well fitted curve in the direction sought with a large enough effect; inconclusive = small, poorly fitted or top-dose-only effect, or another doubt; inactive = no such curve, though single readings can be large; an effect the other way counts as inactive or inconclusive.

What was measured:
W2 = test: qHTS profiling for inhibitors of Plasmodium falciparum proliferation (AID 504749);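 also: 0% = DMSO vehicle and full inhibition = artemisinin control; nearly all actives have a fitted effect of over 60% in size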; conditions: P. falciparum in erythrocytes, SYBR Green DNA, 72 h; series mostly up to 28.7 µM
Outline: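 Fluorescence of SYBR Green-bound parasite DNA, read at 485/535 nm, served as the growth measure. Infected erythrocytes were cultured with compound 72 h; artemisinin (0.29 uM) and DMSO wells defined the normalization range.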

CRL-7250 = normal cell line; test: Cytotoxic Profiling of Annotated Libraries Using Quantitative High-Throughput Screening (AID 1296008); conditions: Five cell lines viability, CellTiter-Glo ATP luminescence, 48-72 h; max response: stronger effect = lower value; also: nearly all actives have a fitted effect of over 60% in size; as to max response: % is scaled to controls: 0 for no effect and ±100 for the full control effect
Outline: (§1)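 Compounds were pin-transferred onto cells and incubated 48 or 72 hr at 37 degree Celsius, 95% humidity. CellTiter-Glo was added, plates sat 10 min at room temperature, then ATP-coupled luminescence was imaged as the viability read-out.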

HEK293 = test: as above; conditions: Five cell lines viability, CellTiter-Glo ATP luminescence, 48-72 h; max response: stronger effect = lower value
Outline: as §1

HaCat = test: as above; conditions: Five cell lines viability, CellTiter-Glo ATP luminescence, 48-72 h; max response: stronger effect = lower value
Outline: as §1

KB-3-1 = test: as above; conditions: Five cell lines viability, CellTiter-Glo ATP luminescence, 48-72 h; max response: stronger effect = lower value
Outline: as §1

NIH3T3 = test: as above; conditions: Five cell lines viability, CellTiter-Glo ATP luminescence, 48-72 h; max response: stronger effect = lower value
Outline: as §1

MCC-13 = test: qHTS assay to identify novel small-molecules to repurpose for Merkel cell carcinoma treatment (AID 1296009); conditions: MCC and control cell lines, CellTiter-Glo viability, 72 h; series mostly up to 46 µM; also: % is scaled to controls: 0 for no effect and ±100 for the full control effect; nearly all actives have a fitted effect of over 60% in size
Outline: (§2)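 Luminescence from CellTiter-Glo, read 10 min after addition at room temperature, reported viability following a 72 hr, 37 degree celsius treatment with NPC or MIPE compounds in titration; values normalized to plate controls.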

MKL-1 = test: as above; conditions: MCC and control cell lines, CellTiter-Glo viability, 72 h; series mostly up to 46 µM
Outline: as §2

MKL-2 = test: as above; conditions: MCC and control cell lines, CellTiter-Glo viability, 72 h; series mostly up to 46 µM
Outline: as §2

UISO = test: as above; conditions: MCC and control cell lines, CellTiter-Glo viability, 72 h; series mostly up to 46 µM
Outline: as §2

WaGa = test: as above; conditions: MCC and control cell lines, CellTiter-Glo viability, 72 h; series mostly up to 46 µM
Outline: as §2

C33A = test: Primary qHTS to identify gynecologic anti-cancer compounds using libraries of approved drugs and bioactive compounds (AID 1345084); conditions: Gynecologic cancer cell panel viability, ATPlite luminescence, 48 h; series mostly up to 57.5 µM; also: % is scaled to controls: 0 for no effect and ±100 for the full control effect; nearly all actives have a fitted effect of over 55% in size
Outline: (§3)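 Cells, 1,000 per well, plated 16 h, then exposed 48 h at 37 C to compounds. Viability by ATPlite luminescence after 15 min at room temperature.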

CAOV3 = test: as above; conditions: Gynecologic cancer cell panel viability, ATPlite luminescence, 48 h; series mostly up to 57.5 µM
Outline: as §3

CASKI = test: as above; conditions: Gynecologic cancer cell panel viability, ATPlite luminescence, 48 h; series mostly up to 57.5 µM
Outline: as §3

Es-2 = test: as above; conditions: Gynecologic cancer cell panel viability, ATPlite luminescence, 48 h; series mostly up to 57.5 µM
Outline: as §3

HeLa = test: as above; conditions: Gynecologic cancer cell panel viability, ATPlite luminescence, 48 h; series mostly up to 57.5 µM
Outline: as §3

MCC-26 = test: qHTS assay to identify novel small-molecules to repurpose for Merkel cell carcinoma treatment (AID 1296009); conditions: MCC and control cell lines, CellTiter-Glo viability, 72 h; series mostly up to 46 µM; also: % is scaled to controls: 0 for no effect and ±100 for the full control effect; nearly all actives have a fitted effect of over 60% in size
Outline: as §2

CCCCNC(=O)NS(=O)(=O)c1ccc(N)cc1
inactive: Potency (W2) | max response (CRL-7250) -16.6% | max response (HEK293) 2.1% | max response (HaCat) 3.3% | max response (KB-3-1) 10% | max response (NIH3T3) -1.55% | Potency (MCC-13) | Potency (MKL-1) | Potency (MKL-2) | Potency (UISO) | Potency (WaGa) | Potency (C33A) | Potency (CAOV3) | Potency (CASKI) | Potency (Es-2) | Potency (HeLa)

CC(C)Cc1ccc(CC(=O)O)cc1
inactive: Potency (W2) | max response (CRL-7250) 2.76% | max response (HEK293) -6.81% | max response (HaCat) -0.56% | max response (KB-3-1) -9.62% | max response (NIH3T3) 2.82% | Potency (MCC-13) | Potency (MCC-26) | Potency (MKL-1) | Potency (MKL-2) | Potency (UISO) | Potency (WaGa) | Potency (C33A) | Potency (CAOV3) | Potency (CASKI) | Potency (Es-2) | Potency (HeLa)

O=[N+]([O-])c1cccc(S(=O)(=O)NCCNS(=O)(=O)c2cccc([N+](=O)[O-])c2)c1
inactive: outcome (CRL-7250) | max response (HEK293) -16% | max response (HaCat) 0.408% | max response (KB-3-1) 2.2% | max response (NIH3T3) -4.18% | Potency (MCC-13) | Potency (MCC-26) | Potency (MKL-1) | Potency (MKL-2) | Potency (UISO) | Potency (WaGa) | Potency (C33A) | Potency (CASKI) | Potency (Es-2) | Potency (HeLa)

Cc1ccccc1OCC(O)CO (configuration not stated)
inactive: Potency (W2) | outcome (CRL-7250) | max response (HEK293) -6.66% | max response (HaCat) 0.0907% | max response (KB-3-1) 1.58% | max response (NIH3T3) -27.4% | Potency (MCC-13) | Potency (MCC-26) | Potency (MKL-1) | Potency (MKL-2) | Potency (UISO) | Potency (WaGa) | Potency (C33A) | Potency (CAOV3) | Potency (CASKI) | Potency (Es-2) | Potency (HeLa)

Nc1nc(-c2ccccc2)c(Br)c(=O)[nH]1
inactive: Potency (W2) | max response (CRL-7250) -18.3% | max response (HEK293) -28.5% | max response (HaCat) -7.63% | max response (KB-3-1) 4.06% | max response (NIH3T3) -18.4% | Potency (MCC-13) | Potency (MCC-26) | Potency (MKL-1) | Potency (MKL-2) | Potency (UISO) | Potency (WaGa) | Potency (C33A) | Potency (CAOV3) | Potency (CASKI) | Potency (Es-2) | Potency (HeLa)

CCNC(=O)/C=C/c1cccc(Br)c1
inactive: Potency (W2) | outcome (CRL-7250) | max response (HEK293) -0.855% | max response (HaCat) 0.498% | max response (KB-3-1) -0.104% | max response (NIH3T3) -21% | Potency (MCC-13) | Potency (MCC-26) | Potency (MKL-1) | Potency (MKL-2) | Potency (UISO) | Potency (WaGa) | Potency (C33A) | Potency (CAOV3) | Potency (CASKI) | Potency (Es-2) | Potency (HeLa)

CC(=O)OCC1=C(C(=O)O)N2C(=O)[C@@H](NC(=O)CSc3ccncc3)[C@H]2SC1
inactive: max response (CRL-7250) -1.6% | max response (HEK293) 4.22% | max response (HaCat) 0.118% | max response (KB-3-1) 2.34% | max response (NIH3T3) 1.18% | Potency (MCC-13) | Potency (MCC-26) | Potency (MKL-1) | Potency (UISO) | Potency (C33A) | Potency (CAOV3) | Potency (CASKI) | Potency (Es-2) | Potency (HeLa)

CCc1oc2ccccc2c1C(=O)c1cc(I)c(O)c(I)c1
inactive: Potency (W2) | max response (CRL-7250) -2.92% | max response (HEK293) -23.3% | max response (HaCat) -7.93% | max response (KB-3-1) -18.7% | max response (NIH3T3) -1.15% | Potency (MCC-13) | Potency (MCC-26) | Potency (MKL-1) | Potency (MKL-2) | Potency (WaGa) | Potency (C33A) | Potency (CAOV3) | Potency (CASKI) | Potency (Es-2) | Potency (HeLa)

Cc1cc(-c2ccccc2)nnc1NCCN1CCOCC1
inactive: max response (CRL-7250) -17.2% | max response (HEK293) 1.05% | max response (HaCat) -33.8% | max response (KB-3-1) -13.9% | max response (NIH3T3) -3.42% | Potency (MCC-13) | Potency (MKL-1) | Potency (MKL-2) | Potency (UISO) | Potency (WaGa) | Potency (C33A) | Potency (CAOV3) | Potency (CASKI) | Potency (HeLa)

O=C(O)c1ccc(S(=O)(=O)N(Cl)Cl)cc1
inactive: Potency (W2) | max response (CRL-7250) 3.6% | max response (HEK293) 3.96% | max response (HaCat) -0.853% | max response (KB-3-1) -9.69% | max response (NIH3T3) -3.94% | Potency (MCC-13) | Potency (MCC-26) | Potency (MKL-1) | Potency (MKL-2) | Potency (UISO) | Potency (WaGa) | Potency (C33A) | Potency (CASKI) | Potency (Es-2) | Potency (HeLa)

c1ccc(CC2=NCCN2)cc1
inactive: Potency (W2) | max response (CRL-7250) 1.69% | max response (HEK293) -22.9% | max response (HaCat) -10.1% | max response (KB-3-1) -6.13% | max response (NIH3T3) -5.64% | Potency (MCC-13) | Potency (MCC-26) | Potency (MKL-1) | Potency (UISO) | Potency (C33A) | Potency (CAOV3) | Potency (CASKI) | Potency (Es-2) | Potency (HeLa)

CNCCc1ccccn1
inactive: Potency (W2) | outcome (CRL-7250) | max response (HEK293) -1.02% | max response (HaCat) -8.27% | max response (KB-3-1) 5.51% | max response (NIH3T3) -2.69% | Potency (MCC-13) | Potency (MCC-26) | Potency (MKL-1) | Potency (MKL-2) | Potency (UISO) | Potency (WaGa) | Potency (C33A) | Potency (CASKI) | Potency (Es-2) | Potency (HeLa)

C/C=C/C=N/NC(=O)c1ccncc1
inactive: Potency (W2) | max response (CRL-7250) -0.246% | max response (HEK293) -6.37% | max response (HaCat) 0.247% | max response (KB-3-1) -15.9% | max response (NIH3T3) -0.451% | Potency (MCC-13) | Potency (MCC-26) | Potency (C33A) | Potency (CASKI) | Potency (Es-2) | Potency (HeLa)

CC(C)Cn1cnc2c1c(=O)n(C)c(=O)n2C
inactive: Potency (W2) | outcome (CRL-7250) | max response (HEK293) -0.637% | max response (HaCat) -0.147% | max response (KB-3-1) -13.7% | max response (NIH3T3) 1.58% | Potency (MCC-13) | Potency (MCC-26) | Potency (MKL-1) | Potency (MKL-2) | Potency (UISO) | Potency (WaGa) | Potency (C33A) | Potency (CASKI) | Potency (Es-2)
